In publication PMC4336329 (PLoS ONE, 2015):
Out of some 310,000 compounds screened, about 14,000 (4.5%) showed an effect of 50% or more. Effects have a minus sign here. The sample as a whole holds a higher share of strong results than the screen did.

What follows are molecules tested against human ether-à-go-go-related gene (hERG) potassium channel (human, UniProt Q12809) (assay: primary screen, population patch clamp on CHO cells stably expressing hERG; higher = less effect of the substance).
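Further: peak tail current of the secondary pulse compared with the same well before compound.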

human ether-à-go-go-related gene (hERG) potassium channel, sequence (Q12809 whole entry, looked up): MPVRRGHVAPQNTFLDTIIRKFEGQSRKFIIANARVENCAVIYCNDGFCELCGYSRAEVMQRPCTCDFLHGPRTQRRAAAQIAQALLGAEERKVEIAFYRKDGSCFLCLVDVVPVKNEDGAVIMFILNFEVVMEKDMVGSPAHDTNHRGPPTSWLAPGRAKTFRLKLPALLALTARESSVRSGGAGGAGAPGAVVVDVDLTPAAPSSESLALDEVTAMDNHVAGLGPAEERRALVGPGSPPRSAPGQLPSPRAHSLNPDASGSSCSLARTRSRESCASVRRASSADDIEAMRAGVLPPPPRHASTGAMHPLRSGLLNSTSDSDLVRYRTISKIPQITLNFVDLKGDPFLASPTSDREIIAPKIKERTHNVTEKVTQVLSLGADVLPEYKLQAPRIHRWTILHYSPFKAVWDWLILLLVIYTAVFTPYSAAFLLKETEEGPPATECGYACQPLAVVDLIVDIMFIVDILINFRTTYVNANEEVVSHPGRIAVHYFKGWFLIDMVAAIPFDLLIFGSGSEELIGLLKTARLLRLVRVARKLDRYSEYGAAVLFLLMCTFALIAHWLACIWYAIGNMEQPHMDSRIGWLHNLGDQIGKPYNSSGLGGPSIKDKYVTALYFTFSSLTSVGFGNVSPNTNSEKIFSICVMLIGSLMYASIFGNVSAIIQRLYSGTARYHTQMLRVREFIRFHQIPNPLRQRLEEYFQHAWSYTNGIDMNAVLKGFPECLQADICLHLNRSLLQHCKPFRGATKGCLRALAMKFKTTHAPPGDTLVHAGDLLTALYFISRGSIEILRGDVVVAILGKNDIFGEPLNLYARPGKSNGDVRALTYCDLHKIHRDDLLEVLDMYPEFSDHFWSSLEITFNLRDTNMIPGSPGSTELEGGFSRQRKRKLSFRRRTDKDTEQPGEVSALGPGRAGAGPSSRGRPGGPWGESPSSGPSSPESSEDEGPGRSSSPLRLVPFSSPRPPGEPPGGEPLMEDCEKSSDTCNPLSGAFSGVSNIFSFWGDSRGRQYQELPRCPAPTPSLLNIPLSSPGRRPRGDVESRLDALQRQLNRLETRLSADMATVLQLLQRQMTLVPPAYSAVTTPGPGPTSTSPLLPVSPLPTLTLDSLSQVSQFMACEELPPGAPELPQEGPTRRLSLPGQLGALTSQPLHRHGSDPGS

Row | SMILES | hERG current change (%, negative = inhibition) at 10uM
1 | COc1ccc(CCN2CC(C(=O)O)CC2=O)cc1OC (stereo not shown) | 0.984%
2 | Cc1c(CN2CCN(C)C(CCO)C2)[nH]c2c(Cl)cccc12 (stereo not shown) | -42%
3 | COC(=O)c1ccc(N2CCN(S(=O)(=O)c3c(C)cc(C)cc3C)CC2)c([N+](=O)[O-])c1 | 21.4%
4 | COC(=O)c1ccc(CNC(=O)/C=C/c2cc([N+](=O)[O-])ccc2OC(F)F)cc1 | 6.89%
5 | O=C(NCc1ccccc1CN1CCCC1)C1CCN(S(=O)(=O)c2ccc(Cl)cc2)CC1 | -69.4%
6 | Cc1ccc2c(c1)c1nnc(SCC(=O)N3CCCc4ccccc43)nc1n2CC(=O)O | 20.2%
7 | CSc1cccc(NC(=O)/C=C/c2ccccc2)c1 | -7.06%
8 | CCN(CC)S(=O)(=O)c1ccc(Cl)c(C(=O)Nc2cccnc2)c1 | -55.8%
9 | COC(=O)CN1C(=O)C(O)(CC(=O)c2cccc(Br)c2)c2ccccc21 (stereo not shown) | -11.7%
10 | CCOC(=O)c1cn2nc(Oc3ccccc3)ccc2n1 | -12.8%
11 | O=C(Nc1cccc(Cl)c1)c1cc(S(=O)(=O)N2CCCCC2)c[nH]1 | -9.13%
12 | COc1ccc(Nc2nc(-c3ccccc3)nc3ccccc23)c(OC)c1 | -1.67%
13 | CCCCC(=O)OCC(=O)Nc1ccc(OC(F)F)cc1 | -21.2%
14 | CCC(CO)NCc1ccc2c(c1)n(C)c(=O)n2C.Cl (stereo not shown) | 17.4%
15 | CCCCCC(=O)Nc1c2c(nc3ccccc13)CCC2 | -45.7%
16 | CCOc1cc(/C=N/Nc2nc(N3CCCC3)nc(N3CCCC3)n2)ccc1O | -61.4%
17 | O=C(CCN1C(=O)/C(=C/c2ccc(F)cc2)SC1=S)Nc1cc([N+](=O)[O-])ccc1O | 15%
18 | Br.N=c1n(CCN2CCCCC2)c2ccccc2n1CC(=O)c1cccs1 | -25.2%
19 | COc1ccc(C(c2nnnn2C(C)(C)C)N2CCN(C(=O)c3ccco3)CC2)cc1 (stereo not shown) | -37.4%
20 | O=c1[nH]c(O)c(C=Nc2ccc(F)c(Cl)c2)c(=O)[nH]1 | 7.3%
21 | CCOC(=O)C1CCN(CCC(=O)Nc2cc(C)ccc2C)CC1 | -10.7%
22 | CCn1c(SCc2ccc(C(=O)Nc3cc(C)cc(C)c3)cc2)nnc1-c1ccncc1 | -59.2%
23 | Cc1cc(C)n2nc(C(=O)OCCOc3ccc(F)cc3)nc2n1 | -12.3%

Row | SMILES | hERG current change (%, negative = inhibition) at 10uM
24 | Nc1nc2ccc(NC(=O)c3ccco3)cc2s1 | 11.7%
25 | O=C(CSc1c2c(nc3cc(Cl)ccc13)CCCC2)NCCN1CCOCC1 | 3.58%
26 | Cc1cccn2c(=O)c(/C=C(\C#N)S(=O)(=O)c3ccc(Cl)cc3)c(N3CCC(C(N)=O)CC3)nc12 | -77.8%
27 | CCC(c1nnnn1Cc1ccccc1)N1CCN(C(=O)c2ccco2)CC1 (stereo not shown) | -36.3%
28 | CN(C)/C=C/C(=O)c1cnc2sccn2c1=O | 5.24%
29 | Cc1ccc(S(=O)(=O)/N=C(\Sc2ccccc2)c2ccccc2)cc1 | 14.1%
30 | CCOc1ccc(NC(=O)CSc2nc(=O)n(CCCN3CCOCC3)c3c2CCC3)cc1 | -24.1%
31 | CN(C)CCN1C(=O)c2oc3ccc(F)cc3c(=O)c2C1c1ccncc1 (stereo not shown) | -2%
32 | Cc1ccc(NC(=O)Cn2c(-c3ccc(F)cc3)cnc2SCC(=O)Nc2c(C)cccc2C)cc1 | 16%
33 | CCOc1ccc(OCCN(C)Cc2ccccc2)cc1.O=C(O)C(=O)O | -45.8%
34 | Cc1ccccc1NC(=O)COc1coc(CN2CCN(Cc3ccccc3)CC2)cc1=O | -53.3%
35 | CCOC(=O)c1oc2ccccc2c1NC(=O)COC | -12.2%
36 | COc1ccc(CCNC(=O)CCN2C(=O)[C@@H]3Cc4ccccc4CN3C2=O)cc1 | -28.3%
37 | COc1cc(OC)cc(C(=O)NC(C(=O)Nc2ccc3c(c2)CCC3)C(C)C)c1 (stereo not shown) | -1.96%
38 | CSc1nnc2c(n1)OC=Nc1ccc(Br)cc1-2 | -11.7%
39 | COc1cc(CN2CCN(Cc3c[nH]c4ccccc34)CC2CCO)cc(OC)c1 (stereo not shown) | -32.3%
40 | Cc1cc(N=NC(=O)c2ccccc2)ccc1O | 4.74%
41 | Cc1cc(C(=O)NNC(=O)/C=C/c2ccc(F)cc2)c(C)o1 | 1.41%
42 | Cc1cccc(N2CCN(CC(=O)N(C3CCCC3)C3CCS(=O)(=O)C3)CC2)c1C (stereo not shown) | -13.3%
43 | Cn1c(SCC(=O)N2CCN(c3cccc(Cl)c3)CC2)nnc1-c1ccncc1 | -55.9%
44 | C/C(=N\N1CCN(c2ccc(Cl)cc2)CC1)c1cccc([N+](=O)[O-])c1 | -12.4%
45 | COc1ccc(C(=O)CSc2nnc(CN3CCCCC3)n2-c2ccc(F)cc2)cc1OC | 6.33%
46 | CCC(=O)OC1(C)C(=O)C=C2C=C(CCCCNC(=O)OC(C)(C)C)OC=C2C1=O (stereo not shown) | 6.58%

Row | SMILES | hERG current change (%, negative = inhibition) at 10uM
47 | CCc1ccccc1NC(=S)N(Cc1cccnc1)Cc1ccco1 | -18.8%
48 | CCOC(=O)c1cnc2ccc(OCC)cc2c1NCc1cccnc1.Cl | -77.4%
49 | CN(CC(=O)Nc1ccccc1Cl)C(=O)CN1C(=O)NC(c2ccccc2)(c2ccccc2)C1=O | -66.8%
50 | CC(Cc1cccs1)NC(=S)Nc1ccc(Cl)cc1 (stereo not shown) | 14.6%
51 | CCN1CCSc2ccc(C(=O)NCc3ccccc3F)cc21 | -20.8%
52 | CC1Cc2ccccc2N1C(=O)COC(=O)Cc1ccc(F)cc1 (stereo not shown) | -13.9%
53 | O=C1C2CCCN2C(=O)N1CCCCN1CCN(c2cccc(Cl)c2)CC1 (stereo not shown) | -65.6%
54 | CC1CCN(CCCCOc2ccc(Cl)cc2)CC1.O=C(O)C(=O)O | -71.7%
55 | CCCn1ncc(CN2CCC(Cc3cccc(F)c3)(C(=O)OCC)CC2)c1C | -59.7%
56 | COc1cccc(NC(=O)CN(C)C(C)C(=O)Nc2ccc(S(=O)(=O)N3CCOCC3)cc2)c1 (stereo not shown) | -15.1%
57 | O=C(NC1CCCCC1)c1ccc(S(=O)(=O)N2CCOCC2)cc1 | -2.69%
58 | Cn1c(=O)c2cn(Cc3ccc(Cl)cc3)cc2n(C)c1=O | -1.75%
59 | CC(=O)N1CCN(CC(O)COc2ccc(Br)cc2)CC1.O=C(O)C(=O)O (stereo not shown) | -10.7%
60 | CSc1ccc(Cl)c(C(=O)N(C)CC(=O)Nc2ccc(N3CCOCC3)cc2)c1 | -0.854%
61 | Cc1cc(C(=O)N2CCc3c([nH]c4ccccc34)C2c2c(F)cccc2Cl)no1 (stereo not shown) | 5.46%
62 | CCOC(=O)C(C(=O)NCC1CCCO1)C1CCCCC1 (stereo not shown) | 12%
63 | CN(CC(=O)Nc1ccc(N2CCOCC2)cc1)CC(=O)Nc1ccc(N2CCOCC2)cc1 | 6.39%
64 | O=C(CCCC(=O)N(CC(=O)NC1CCCCC1)Cc1ccc2c(c1)OCO2)Nc1ccccn1 | -54.3%
65 | CC(C)=CCc1c(-c2ccc(O)cc2O)oc2c3c(cc(O)c2c1=O)OC(C)(C)C=C3 | 17.6%
66 | CC1CCc2c(sc(NC(=O)C(=O)NCc3ccco3)c2C#N)C1 (stereo not shown) | -66.3%
67 | CCCNC(=O)/C=C/c1ccc(S(=O)(=O)Nc2ccccc2OC)cc1 | -1.75%
68 | Nc1ccc2c(c1)C(=O)Cc1ccccc1S2 | 9.05%
69 | CCC(C)NC(=O)CSc1nc2c(sc3ccccc32)c(=O)n1CCCN1CCOCC1 (stereo not shown) | -53.4%

Row | SMILES | hERG current change (%, negative = inhibition) at 10uM
70 | CCN(C(=O)COC(=O)c1ccc2[nH]c3c(c2c1)CCCC3)C1CCS(=O)(=O)C1 (stereo not shown) | -8.35%
71 | Cc1ccc(NC(=O)COc2coc(CN3CCN(c4ccccc4)CC3)cc2=O)cc1 | 1.7%
72 | O=S(=O)(c1ccc(Cl)cc1)N1CCN(c2ccccn2)CC1 | -4.62%
73 | COc1ccc(NC(=O)CN(C)C(=O)CN2C(=O)NC3(CCCCC3)C2=O)cc1 | 3.29%
74 | O=C(/C=C/c1ccco1)NC(=S)Nc1ccccn1 | -3.42%
75 | CCC(C)NC(=O)c1ccc(C(=O)c2ccccc2)cc1 (stereo not shown) | 12.7%
76 | COc1cccc(NC(=O)COc2cccc(-n3cnnn3)c2)c1 | -50.8%
77 | COc1ccc(/C=C2/SC(=O)N(CCNC(=O)C3CCCN3C(=O)c3cccs3)C2=O)cc1 (stereo not shown) | -22.8%
78 | CCn1c(=O)cc(SCC(=O)N2CCN(c3ccccc3OC)CC2)c2ccccc21 | -52%
79 | COCCCNC(=O)CN1C(=O)/C(=C\c2ccc(C)cc2)Sc2ccccc21 | -15.8%
80 | COC(=O)C(c1cc(OC)c(O)c(OC)c1)(N1CCNC(C)C1)C(F)(F)F (stereo not shown) | -9.77%
81 | Cc1cc2c(n1-c1ccc(Br)cc1)CC(C)(C)CC2=O | -33.5%
82 | N#CCC(=O)Nc1ccc(C(=O)NCC2(N3CCOCC3)CCCCC2)cc1 | 7.48%
83 | Cc1cc(C)c(C#N)c(SCc2ccccc2)n1 | 11.2%
84 | COc1ccc(CNC(=O)c2ccccc2SCC(=O)NCc2ccco2)cc1 | -31.3%
85 | Cc1cc(NC(=O)NC(=O)c2ccccc2F)no1 | 13.7%
86 | COCCNC(=O)Cn1nc(-c2ccc(Cl)cc2)c2ccccc2c1=O | 8.83%
87 | CN(CC(=O)Nc1ccccc1Sc1ccccc1)Cc1nc2ccccc2c(=O)[nH]1 | -37.1%
88 | O=C(Nc1ccc(S(=O)(=O)N2CCCCCC2)cc1)c1ccco1 | -72.5%
89 | CCOc1ccc(N(CC(=O)NCCc2ccc(OC)cc2)S(C)(=O)=O)cc1 | -0.0301%
90 | COc1cccc2c3c(c(C)nc12)CCN3c1ccccc1 | -54.6%
91 | CCOC(=O)C1C(c2ccc(O)cc2)NC(=O)NC1(O)C(F)(F)F (stereo not shown) | 2.48%
